The entries come from a sample that favours hits as a whole.
Pf Dd2 inh = blocks in vitro growth of P. falciparum Dd2; P. falciparum Dd2 growth, SYBR Green, 72 h; Potency, µM (top dose mostly 28.9 µM), for inactives: at the top dose activity, negative = inhibition, actives largely listed as inhibitors; hit rate 4.3% among 120,000; AID 1347417; active = well fitted inhibition curve with a large enough effect;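 also: plate controls were DMSO vehicle for no effect and reference drug for full effect; nearly all actives have a fitted effect of over 65% in size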
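Readout: SYBR Green fluorescence, 485 nm excitation, 535 nm emission, after ~16 h lysis at 37C. Before that, Dd2-infected red cells (2.5% hematocrit) grew 72 h with compound, 29 uM top final concentration.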
* marks the source's active call; other numbers are inactive results; [ ] = another dose, or the depositor's remark. Potency is read from the fitted curve at half-maximal effect.

Screening COc1ccccc1C(=O)N1CCC(Oc2ccc(C(=O)N3CCOCC3)cn2)CC1 returned Pf Dd2 inh 2.7%.
`Cc1nnc2n1CCC(N(C)C(=O)c1ccc3c(c1)OCO3)CC2` (stereo not given) gave Pf Dd2 inh 2.1%.
For COc1cccc(NCc2nc3c(n2Cc2ccccc2)C(=O)N(CC2CC2)CCN3)c1 the results were Pf Dd2 inh -25.9%[44.1 µM].
`CC(=O)Nc1cccc(C(=O)N2CC[C@@H](c3sccc3C)[C@H](O)C2)c1` gave Pf Dd2 inh -9.2%.
For O=C(CN1C(=O)NC(c2ccc(Cl)cc2)C2=C1COC2=O)Nc1ccc(Br)cc1F (stereo not given) the results were Pf Dd2 inh -23.2%.
For CN(C)c1ccc(C(=O)N2CCN(C(=O)NC3CCCCC3)[C@H](C(=O)N[C@@H](CC3CCCCC3)C(N)=O)C2)cc1 the results were Pf Dd2 inh inactive.
For Cc1ccccc1-c1noc(CNCc2nc3ccc(Cl)cc3[nH]2)n1 the results were Pf Dd2 inh -4.9%.
Cn1cnc(S(=O)(=O)N2CCC3(CC2)CC(CC(=O)NC2CC2)CCO3)c1 (stereo not given) was read as Pf Dd2 inh -32.9%.
`Cc1cccc(-n2c(=O)c3c(cc(C)n3C)n(CC(=O)Nc3c(C)cccc3C)c2=O)c1` gave Pf Dd2 inh 58.5%.
For CC1=C[C@@H](CN2CCC(C(N)=O)CC2)[C@H](C(C)C)C[C@H]1Cc1nnc(-c2ccncc2)o1 the results were Pf Dd2 inh -11.0%[44.1 µM].
For O=c1ncn(Cc2ccccc2)c2ccc(NCCOc3ccccc3)nc12 the results were Pf Dd2 inh inactive.
Cc1cccc(CNC(=O)c2ccc3c(c2)N(C)C2CCCCN2C3=O)c1 (stereo not given) was read as Pf Dd2 inh 3.98µM*.
Screening COc1ccccc1NC(=O)N(Cc1ccc2c(c1)OCO2)C1CCN(Cc2ccccc2)CC1 returned Pf Dd2 inh 11.2µM*.
COc1cccc(-c2noc(CCCC(=O)N[C@H]3C[C@@H]4OCC[C@H]34)n2)c1 was read as Pf Dd2 inh -14.4%.
`CCS(=O)(=O)N1CCCCCCNC(=O)[C@@H]2C[C@@H](C(=O)N3CCc4ccccc4C3)C[C@@H]21` gave Pf Dd2 inh inactive.
Screening COc1ccc(-c2onc(C)c2C)cc1S(=O)(=O)NCC1CCN(Cc2cc(C)ccc2C)CC1 returned Pf Dd2 inh 11.2µM*.
For CSc1ccc(-c2nc3cc(C)ccn3c2Nc2ccc(C)cc2)cc1 the results were Pf Dd2 inh 0.5%.
Screening O=C(CNC(=O)c1cnccn1)NC1CCCc2c1[nH]c1ccc(Cl)cc21 (stereo not given) returned Pf Dd2 inh -6.2%.
Screening CCCC1(CO)CCCN(Cc2nnc(-c3cccnc3)o2)C1 (stereo not given) returned Pf Dd2 inh -4.1%.
`Cc1ccc(NC(=O)N2CCC(N3CC4CC(C3)[C@H]3CCCC(=O)N3C4)CC2)cc1F` (stereo not given in full) gave Pf Dd2 inh 17.5%.
`Cc1ccc(CN2CC[C@H]3C(=O)NCCCCCCN(Cc4ccncc4)[C@@H]3C2)o1` gave Pf Dd2 inh -13.1%.
Screening CCOc1ccc2c(n1)CCN(C(=O)C1(c3ccccc3)CC1)C2 returned Pf Dd2 inh 10µM*.
`CC1(C)[C@H](Cc2cc(CN3CCOCC3)on2)C[C@@H]1NC(=O)Nc1ccc(F)cc1` gave Pf Dd2 inh inactive.
Screening COCCn1nc2n(c1=O)CCN(S(=O)(=O)c1c(C)nn(C)c1C)CC2 returned Pf Dd2 inh inactive.
COCC(=O)N1CCC(Oc2ccccc2C(=O)N2CCN(c3ccccn3)CC2)CC1 was read as Pf Dd2 inh -3.1%.
`COc1ccc(-c2nnc(C[C@@H]3C[C@@H](C(C)C)[C@H](CNCc4ccncc4)C=C3C)o2)cc1` gave Pf Dd2 inh 3.98µM*.
Cc1ccc(-c2ccc3nnc(CNC(=O)c4ccco4)n3n2)cc1C was read as Pf Dd2 inh 8.0%.
CCc1c(C)c(C#N)c2nc3ccccc3n2c1Nc1cccc(C(F)(F)F)c1 was read as Pf Dd2 inh 2.24µM*.
`O=C(NC1CC1)c1ccnc2[nH]ccc12` gave Pf Dd2 inh 19.5%[44.1 µM].
Screening CC(CNC(=O)c1ccc(CSc2nc3ccncc3n2Cc2ccc(F)cc2)cc1)c1ccccc1 (stereo not given) returned Pf Dd2 inh 4.47µM*.
For COc1cc(C2N=C(N)Nc3nc4ccccc4n32)ccc1OCCC(C)C (stereo not given) the results were Pf Dd2 inh -24.6%.
`O=C1c2c(nc(COc3ccccc3)n2Cc2ccccc2)NCCN1CCOc1ccccc1` gave Pf Dd2 inh inactive.
COCCc1nn2c(=O)cc(COC(=O)c3ccc(C(C)(C)C)cc3)nc2s1 was read as Pf Dd2 inh 14.1µM*.
